# Measurements taken from PubChem BioAssay (NCATS).
# Inconclusive results are not listed. Unmarked numbers belong to inactive results. The call rests on the fitted dose curve; in most records, active means well fitted cell-killing curve with a large enough effect; inconclusive means small, poorly fitted or top-dose-only effect, or effect the other way; inactive means flat fitted curve, though single readings scatter.
# Test system: Tov112D
# Test: Primary qHTS to identify gynecologic anti-cancer compounds using libraries of approved drugs and bioactive compounds (AID 1345084); further: nearly all actives have a fitted effect of over 55% in size
# Conditions: Gynecologic cancer cell panel viability, ATPlite luminescence, 48 h; series mostly up to 57.5 µM; activity change, negative = cytotoxicity: at the top concentration
# In short: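 Cytotoxicity screen measuring ATP content by luciferase luminescence. Each compound is applied at five concentrations for 48 h at 37 C with 5% CO2.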
# On the % scale 0 is the no-effect control and ±100 the full control effect.
row,Structure (SMILES),"activity change, negative = cytotoxicity"
1,C/C1=C\C[C@H](O[C@@H]2O[C@H](CO)[C@@H](O)[C@H](O)[C@H]2O)/C(C)=C/[C@H]2OC(=O)[C@H](C)[C@@H]2CC1,-0.407% [at 25.3 µM]
2,COC(=O)[C@H](CC1C=NC=N1)NCC12CC3CC(CC(C3)C1)C2 (some centres not stated),13.6%
3,CC(C)C1=CCC(C)(O)C(OC2OC(CO)C(O)C(O)C2O)C1 (configuration not stated),4.61% [at 38.5 µM]
4,COc1cc(NC(=O)c2ccccn2)ccc1Cl,2.8%
5,NCCOCCOCCNC(=O)Cc1ccc(Nc2nc(NCc3ccc(F)cc3)nc(NCC3CCCCC3)n2)cc1,14.3%
6,CCC(NC(=O)CC(NC(=O)C(CO)NC(=O)C(CC)NC(=O)c1ccc[nH]1)c1ccccc1)C(=O)O (configuration not stated),-3.01% [at 25.3 µM]
7,C=C1C[C@]23C[C@H]1CC[C@H]2[C@@]12C=C[C@H](O)[C@@](C)(C(=O)O1)[C@H]2[C@@H]3C(=O)O,0.754% [at 38.5 µM]
8,CC(C)CC(=O)OC[C@H]1O[C@@](COC(=O)CC(C)C)(O[C@H]2O[C@H](CO)[C@@H](O)[C@H](O)[C@H]2O)[C@@H](OC(=O)CC(C)C)[C@@H]1OC(=O)CC(C)C,7.8% [at 25.3 µM]
9,COc1cc(C2c3cc(O)c(OC)cc3CC(CO)C2CO)ccc1O (configuration not stated),5.95% [at 38.5 µM]
10,N#CCc1ccc(O)cc1O[C@@H]1O[C@H](CO)[C@@H](O)[C@H](O)[C@H]1O,3.48% [at 38.5 µM]
11,C=C1C[C@@]23CC[C@@H]4[C@](C)(C(=O)O)CCC[C@@]4(C)C2=CC[C@H]1C3,-4%
12,C[C@@H]1O[C@@H](O[C@H]2[C@H](OC(C#N)c3ccc(O)cc3)O[C@H](CO)[C@@H](O)[C@@H]2O)[C@H](O)[C@H](O)[C@H]1O (some centres not stated),0.209% [at 25.3 µM]
